Measured values taken from PubChem BioAssay (NCI).
About 83,000 compounds went through this panel and 20% of them were active in at least one assay; those are over-represented in the sample as a whole.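 96-well plates, one dose, 48 hours. Percent growth reported; active if below 10.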 A number with no mark means an inactive call. Activity calls are given as the source filed them.

The compounds below were run on TK-10 renal (assay: NCI-60 one-dose screen, 48 h (100 = growth as untreated, 0 = no growth, -100 = all killed)). Details: 10 µM unless noted.
Experimental: Growth inhibition of the TK-10 human tumor cell line is measured as a screen for anti-cancer activity. Cells are grown in 96 well plates and exposed to the test compound for 48 hours. Compounds are tested at a single concentration, which is 10^-5 M for most compounds. The reported endpoint is percent growth (GI% or GIPRCNT), where numbers from 0 - 100% represent growth inhibition, and numbers from -100% - 0 represent cell death. For example, a value of 40 represents 60% growth inhibition. A value of 0 means no net growth occurred over the course of the experiment. A value of -40 indicates 40% of cells at the beginning of the experiment died by the end of the experiment. A value of -100 means all cells are dead at the end of the experiment.
NCI-60 Human Tumor Cell Lines Screen was performed using the standard one-dose NCI protocol, which is described in more detail at https://dtp.cancer.gov/discovery_development/nci-60/default.htm.
Compounds with GIPRCNT values below 10 were considered active. Activity score was based on GIPRCNT using the following formula: […]
Score is 0 for GIPRCNT values of 100 or above, 50 for GIPRCNT values of 0, and 100 for GIPRCNT values of -100.
With `C[N+](C)(C)c1ncnc2[n-]cnc12` the growth was 78.9%. With `CC(C)(C)c1cc(C(=O)N2CCC(C(=O)NCCN)CC2)cc(C(C)(C)C)c1` the growth was 98.4%. `Cc1ccc(S(=O)(=O)NCCCNc2nccc(-c3c(-c4cccc(F)c4)nc4occn34)n2)cc1` gave a growth of 79.8%. Work on `Cc1cccc(/C=C2\N=C(c3ccccc3)N(c3ccc(S(N)(=O)=O)cc3)C2=O)c1` yielded a growth of 98.5%. `O=[N+]([O-])c1cc(CCl)ccc1OCCBr` was tested, and the growth was 101%. Work on `Cc1ccccc1OC(=O)c1cccc(Cl)c1` yielded a growth of 108%. With `O=C(Nc1cccc(F)c1)c1cc(=O)[nH]c2cc(Br)ccc12` the growth was 69.8%. For `O=C1COCCN1c1ccc(Nc2nc(Cl)nc(N3CCOCC3)n2)cc1`, the growth was 90.5%. `CCOC(=O)/C(C#N)=C(\C)CCc1ccccc1` showed a growth of 140%. With `O=C(O)c1cccc(CN2CCN(c3cc4c(cc3F)c(=O)c(C(=O)O)cn4C3CC3)CC2)c1O` the growth was 96.6%. `COc1cc(Cl)cc(-c2nn(C(=O)NS(=O)(=O)c3ccccc3)cc2-c2ccncc2)c1` gave a growth of 97.2%. For `CCCOc1ccc(-c2nc(-c3ccc(N)cc3)cs2)cc1`, the growth was 125%. Work on `CCN(CC)c1ccc2cc(C(Nc3ccc(Br)c(C(F)(F)F)c3)c3nnnn3C(C)(C)C)c(=O)oc2c1` (stereo not given) yielded a growth of 83.9%. `CC1(C)CC[C@]2(C(=O)O)CC[C@]3(C)C(=CC[C@@H]4[C@@]5(C)C/C(=C/c6ccco6)C(=O)C(C)(C)[C@@H]5CC[C@]43C)[C@@H]2C1` was tested, and the growth was -19.1% [100 µM] (active). For `CC[C@@](C)(NC(=O)[C@H](C)NC(=O)CCNC(=O)C(C)(C)NC(=O)[C@H](C)NC(=O)[C@@H]1CCCN1C(=O)[C@@](C)(CC)NC(=O)[C@H](Cc1ccccc1)NC(=O)C1CCCN1C(=O)C(C)(C)NC(=O)C1CCCN1C(=O)C(C)(C)NC(C)=O)C(=O)NCCC(=O)N[C@@H](CC(C)C)C(=O)NC(C)(C)C(=O)NCCC(=O)N[C@@H](CC(C)C)C(=O)NC(C)(C)C(=O)NC(C)(C)C(=O)N[C@@H](CC(C)C)C(=O)NCCC(=O)NCO` (stereo not given in full), the growth was -98.9% (active). Compound `Cc1cnc([C@]23CC[C@@H](C)[C@H](C)[C@H]2C2=CC[C@@H]4[C@@]5(C)Cc6c([nH]c7ccccc67)C(C)(C)[C@@H]5CC[C@@]4(C)[C@]2(C)CC3)o1` has a growth of 64.2% [100 µM]. Work on `Cn1cc(-c2noc(-c3cn(C)c4ncccc34)n2)c2cc(Cl)ccc21` yielded a growth of 89.5%. `O=C(OCc1ccc2c(Cl)cc(Cl)c(O)c2n1)N1CCNCC1` was tested, and the growth was 52.1%. Work on `C=CCCCCCCCCC(=O)OC(C)C` yielded a growth of 101%. `CC1(C)OC2[C@@H](CNC(=O)NC(=O)NC(=O)CI)O[C@@H](n3cnc4c(NC(=O)Nc5ccccc5)ncnc43)[C@H]2O1` (stereo not given in full) was tested, and the growth was 102%. For `C=C(C)[C@@H]1CC[C@]2(C)[C@H](CC[C@@H]3[C@@H]([C@@](C)(O)CCC=C(C)C)CC[C@]32C)[C@@]1(C)CCC(=O)O`, the growth was 18.1% [100 µM]. In the case of `O=C(NCCCNC(=O)OCc1ccc2c(Br)cc(Br)c(O)c2n1)OCc1ccc2c(Br)cc(Br)c(O)c2n1`, the growth is reported as -89% (active). Work on `N#C/C(C(=O)c1ccccc1)=C1/C(=O)Nc2ccc(Br)cc21` yielded a growth of 142%. `CCCSc1nc(N)nc2nc[nH]c12` gave a growth of 154%. `CC1(C)CC[C@]2(C(N)=O)CC[C@]3(C)C(=CC[C@@H]4[C@@]5(C)C/C(=C/c6cccnc6)C(=O)C(C)(C)[C@@H]5CC[C@]43C)[C@@H]2C1` was tested, and the growth was -14.8% [100 µM] (active). `N#CCCc1c[nH]c2ccccc12` gave a growth of 104%. With `C=C(C)[C@@H]1CC[C@]2(C(=O)N3CCN(C)CC3)CC[C@]3(C)[C@H](CC[C@@H]4[C@@]5(C)C/C(=C/c6ccncc6)[C@H](O)C(C)(C)[C@@H]5CC[C@]43C)[C@@H]12` the growth was 22% [100 µM]. `CCOC(=O)c1c[nH]n2c(=S)ncnc12` showed a growth of 99.6%. For `C#C[C@]1(O)CC[C@H]2[C@@H]3CC=C4c5nc(Nc6ncccn6)sc5CC[C@]4(C)[C@H]3CC[C@@]21C`, the growth was 77.3%. `FC(F)(F)c1ccc2c(c1)Sc1ccccc1N2` was tested, and the growth was 101%. Work on `CCC(Br)(CC)C(=O)c1ccc(OCC(=O)O)c(Cl)c1Cl` yielded a growth of 125%. For `O=S(=O)(c1ccc(N/N=C\c2ccccc2Cl)cc1)c1ccc(N/N=C/c2ccccc2Cl)cc1`, the growth was 110%. `COc1ccc(-c2cc(-c3ccc(Cl)cc3)nc(NCCCCNc3ccnc4cc(Cl)ccc34)n2)cc1` showed a growth of 107%. `CCOC(=O)COc1c(C)cc(SSc2cc(C)c(OCC(=O)OCC)c(C)c2)cc1C` gave a growth of 87.5%. `COC(=O)[C@]12CCC(C)(C)C[C@H]1C1=CC[C@@H]3[C@@]4(C)C/C(=C/c5cccnc5)C(=O)C(C)(C)[C@@H]4CC[C@@]3(C)[C@]1(C)CC2` was tested, and the growth was -35.9% [100 µM] (active). In the case of `COc1cc2c(cc1OCCCCCOc1ccc(-n3c(C)nc4ccccc4c3=O)cc1)N=C[C@@H]1CCCN1C2=O`, the growth is reported as -28.2% (active). In the case of `Clc1ccc(/C=N/Nc2nc3ccccc3s2)c(Cl)c1`, the growth is reported as 95.4%. Work on `CC(C)CSc1ncnc2nc[nH]c12` yielded a growth of 82.4%. With `CCN(CC)c1ccc2cc(NC(=O)OCCNC(=O)CCNC(=O)[C@H](CC(C)C)NC(=O)C(C)(C)NC(=O)C(C)(C)NC(=O)[C@H](CC(C)C)NC(=O)CCNC(=O)C(C)(C)NC(=O)[C@H](CC(C)C)NC(=O)CCNC(=O)[C@@](C)(CC)NC(=O)[C@H](C)NC(=O)CCNC(=O)C(C)(C)NC(=O)[C@H](C)NC(=O)[C@@H]3CCCN3C(=O)[C@@](C)(CC)NC(=O)[C@H](Cc3ccccc3)NC(=O)C3CCCN3C(=O)C(C)(C)NC(=O)C3CCCN3C(=O)C(C)(C)NC(C)=O)c(=O)oc2c1` (stereo not given in full) the growth was -93.3% (active). With `COc1ccc2c3ccnc(C(F)(F)F)c3n(CCCCN)c2c1` the growth was 61.3%.
